Measurements taken from PubChem BioAssay AID1053122 (Broad Institute, 2014).
Potency and affinity values are given separately.

Assay: YAP1 pathway inhibition via CTGF transcript levels, dose response, cell-based, DLD1 colon cancer, RT-qPCR, cherry-pick (AID 1053122)
Settings: DLD1 CTGF mRNA (YAP1 pathway), 24 h; series mostly up to 26 µM; CTGF expression fold change (lower = inhibition): at the top concentration;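 active = CTGF level falls with dose and the fitted half-maximal dose is at most twice the top valid dose; inconclusive = flat fit with 30 to 70% drop, or a poor fit; inactive = the rest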

CTGF expression fold change (lower = inhibition), inactive:
C[C@@H]1CN([C@@H](C)CO)C(=O)c2cc(NC(=O)Nc3ccccc3)ccc2O[C@@H](C)CCCCO[C@@H]1CN(C)C(=O)Nc1ccccc1 0.865 unspecified
CCS(=O)(=O)Nc1ccc2c(c1)C(=O)N(C)[C@H]1CC[C@H](CC(=O)N3CCN(C)CC3)O[C@H]1CO2 0.968 unspecified
Cc1ccc(S(=O)(=O)N2CC[C@@H]3[C@H]2c2cc(-c4cccc(C(=O)N(C)C)c4)ccc2N[C@@H]3CO)cc1 0.672 unspecified [at 23.5 µM]
NCC[C@H]1CC[C@@H](NC(=O)NC2CCCCC2)[C@H](CO)O1 0.998 unspecified
CN1C(=O)c2cc(NC(=O)Cc3cccs3)ccc2OC[C@@H]2O[C@@H](CC(=O)NCCc3ccncc3)CC[C@H]21 1.3 unspecified [at 23.5 µM]
O=C(CC1CC1)N1CC(=O)N2[C@H](CO)[C@@H](c3ccc(C#Cc4cccc(F)c4)cc3)[C@H]2C1 0.722 unspecified
C[C@@H]1CN([C@@H](C)CO)C(=O)c2ccccc2-c2ccccc2CO[C@@H]1CN(C)S(=O)(=O)c1cn(C)cn1 0.921 unspecified
C[C@@H]1CN([C@@H](C)CO)C(=O)c2ccccc2-c2ccccc2CO[C@H]1CN(C)C(=O)Nc1ccc(-c2ccccc2)cc1 0.477 unspecified
Cc1cccc(-c2ccc([C@@H]3[C@@H](CO)N4CCCCN(S(=O)(=O)c5ccccc5F)C[C@@H]34)cc2)c1 0.684 unspecified
CC(C)(C)[S@](=O)N1Cc2cc(C(=O)NCc3ccccn3)nc(-c3cccc(-c4ccccc4F)c3)c2[C@@H]1CCO 0.92 unspecified
CCNC(=O)c1cc2c(c(-c3cccc(-c4ccccc4F)c3)n1)[C@@H](CCO)N(C(=O)CC1CC1)C2 0.698 unspecified
